Rows were chosen to be rich in hits. Some 12% of all compounds tested hit in one or more screens of this group.
ROMK mod: modulators of human ROMK potassium channel; Tet-inducible ROMK, thallium flux fluorescence; actives lie on both sides; 2% of 130,000 active; B-score at 10 µM; P48048; AID 1918;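 active = signal ratio slope over the read window, or its plate-corrected B-score, at least 3 SD from the plate mean, either direction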;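 also: B-score of the F/F0 ratio slope over 7 to 12 s after thallium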
L major viab: Leishmania major promastigote growth inhibition | Leishmania major promastigotes, resazurin fluorescence viability | inhibition, % at 10 µM | 9% of 200,000 active | AID 1063; in the data active = inhibition above about 50%;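 also: promastigotes grown with compound for 44 hours at 28 °C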
Ins promoter up: MIN6 insulin promoter up-regulation; z-score at 5 µM; 0.3% of 190,000 active; MIN6 insulin promoter-GFP reporter, high-content imaging; active compounds read high; AID 1625;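 active = z-score above 3 at 5 µM with at least 500 cells counted in the well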
INS promoter inh: TRM-6 insulin promoter activity inhibition. TRM-6 cells (human fetal islet line), insulin promoter-eGFP reporter, imaging; reporter expression induced with tamoxifen. inhibition, % at 2 µM. 0.9% of 130,000 active;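 active = inhibition above the mean plus 3 SD, with well images judged a real hit on visual review, cut at about 60% in these data, passing the limit was not always enough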
WT yeast gro inh: growth inhibition of WT yeast, mitochondrial fusion screen | mitochondrial fusion phenotypic screen, WT strain | inhibition, % at 10 µM | 2.1% of 190,000 active | AID 1362; in the data active = inhibition above about 58%; tested in S. cerevisiae
KCC2 mod: KCC2 (human) Cl- transport modulation; Q9H2X9; KCC2 cells, thallium flux FluoZin-2 fluorescence; B-score of Tl+ flux slope (higher = more flux/activation; lower = inhibition) at 10 µM; 2.2% of 190,000 active; AID 1456;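 active = thallium flux slope and its plate-corrected score both differing from the plate sample mean at a set confidence after two filtering rounds, in either direction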;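 also: slope of fluorescence scaled to starting intensity during 10 to 20 s after thallium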
Numbers without * were called inactive; ? = inconclusive; / = no result given.

SMILES | ROMK mod | L major viab | Ins promoter up | INS promoter inh | WT yeast gro inh | KCC2 mod
O=C(CCN1CCOCC1)c1ccc(Cl)cc1 | / | 71.7* | -0.28 | / | -14.5 | /
COC(=O)CCC(=O)Nc1cc(Cl)cc(Cl)c1 | 0.133 | -1.3 | -0.37 | -28.6 | -3.2 | 0.0122
Cc1ccc(-n2c(C)cc(C(=O)CSc3n[nH]c(N)n3)c2C)cc1 | / | 95.1* | -0.64 | -7.0 | 19.6 | -1.19
CN(c1ccccc1)S(=O)(=O)c1ccc(Cl)c(C(=O)Nc2nn[nH]n2)c1 | -1.55 | -0.9 | 0.13 | / | 0.5 | 0.123
Cn1c(C(=O)c2ccncc2)cc2ccccc21 | / | / | 0.1 | / | / | -0.699
CC(=O)CC1(OC(C)=O)C(=O)N(C)c2ccccc21 (stereo not drawn) | / | 97.1* | 0.1 | / | 22.7 | -0.00263
CCCCn1c(SCN2C(=O)c3ccccc3C2=O)nc2cc(S(N)(=O)=O)ccc21 | -0.513 | -7.8 | 0.13 | 17.4 | -24.1 | 0.362
O=C1c2[nH]nc(-c3ccccc3O)c2C(c2ccc(F)cc2)N1Cc1ccco1 (stereo not drawn) | -1.23 | 94.4* | 0.88 | 6.7 | 7.2 | /
CCOC(=O)C1CCN(CCC(=O)Nc2ccc(Cl)cc2)CC1 | / | 91.0* | 1.06 | 42.9 | -13.4 | 0.176
CCCC(CCC)C(=O)NC1CCN(Cc2ccccc2)CC1 | -0.332 | 88.0* | 0.11 | / | -5.3 | 0.115
COc1ccc(NC(=O)NC(=O)c2cc(OCC(F)(F)F)ccc2OCC(F)(F)F)cc1 | / | / | -1.81 | / | / | 0.0217
COc1ccccc1C(NC(=O)C1CCCCC1)c1c(O)ccc2ccccc12 (stereo not drawn) | / | 40.2 | 0.29 | -26.7 | 1.7 | 0.149
O=C(c1ccco1)N1N=C(c2cccs2)CC1c1ccc(F)cc1 (stereo not drawn) | -3.03 | 12.2 | / | -27.8 | 3.5 | -0.442
C=C(C)CSc1nnc(-c2ccc(OC)c(OC)c2)n1N | 0.104 | -0.6 | -0.89 | 9.7 | 0.5 | /
CNC(=S)N1N=C(c2ccc(OC)cc2)CC1c1ccc(Cl)cc1Cl (stereo not drawn) | 0.021 | 99.9* | -0.47 | / | 39.8 | -0.443
C/C(=N\N=C(N)N)c1cccc([N+](=O)[O-])c1 | / | 63.5* | 0.42 | / | 4.4 | -0.0917
N#Cc1ccccc1Sc1ccccc1C(=O)OCC(=O)NC1CCS(=O)(=O)C1 (stereo not drawn) | / | 4.9 | 1.39 | / | -7.9 | -1.16
CCCCCNC(=O)c1ccc2c(=O)[nH]c3c(C(=O)NCC4CCCO4)sc(=S)n3c2c1 (stereo not drawn) | -0.0087 | -3.1 | -0.5 | 13.5 | 2.0 | -1.8
Cc1ccc(C(=O)Nc2cc([N+](=O)[O-])ccc2C)cc1 | 0.343 | -0.5 | -0.85 | -7.1 | -0.2 | -0.242
CC(/C=C1\SC(=S)N(NC(=O)c2ccc(O)cc2)C1=O)=C\c1ccccc1 | / | -0.4 | 0.2 | -48.4 | 89.9* | -1.5
CCOC(=O)CNC(c1ccccc1)c1cc(Br)ccc1NC(=O)CCN1CCOCC1 (stereo not drawn) | -0.0531 | 98.2* | 0.25 | 0.0 | -7.8 | -0.696
CN(C)CCNC(=O)C(=O)NCC1OCCCN1S(=O)(=O)c1cccs1 (stereo not drawn) | 0.0666 | -3.4 | 0.27 | -18.8 | -11.1 | 0.0791
Cc1ccccc1NC(=S)NC1(C)CCS(=O)(=O)C1 (stereo not drawn) | -0.0792 | 54.2* | -0.76 | -33.3 | -6.7 | -0.0311
CC(C)CCN(CC(=O)NC(C)(C)C)C(=O)C(=O)Nc1ccc2c(c1)OCCO2 | -0.616 | 3.4 | -0.36 | / | -12.2 | 0.293
Cc1cc2ccccn2c1C(=O)c1ccc(NN)c([N+](=O)[O-])c1 | -0.164 | -2.1 | 0.32 | / | 3.3 | -2.15
SMILES | ROMK mod | L major viab | Ins promoter up | INS promoter inh | WT yeast gro inh | KCC2 mod
O=C(CSc1ncn[nH]1)c1ccc(OC(F)F)cc1 | 0.424 | -10.2 | 0.46 | -58.3 | -2.2 | -0.274
O=C(Nc1ccccc1-c1ccccc1)c1ccc(NC(=O)c2ccco2)cc1 | / | 14.5 | -0.47 | -28.6 | / | -1.22
COc1cccc(/C=C/C(=O)Nc2ccc3nc4n(c(=O)c3c2)CCCC4)c1OC | 0.412 | 19.1 | / | / | -0.8 | -1.88
O=C(c1cccc(F)c1)N1CCC(N2CCOCC2)CC1 | 0.222 | 62.5* | / | 3.6 | -6.8 | 0.496
Cc1cc(C)nc(SCCn2c(N(C)Cc3ccccc3)nc3c2c(=O)n(C)c(=O)n3C)n1 | / | 77.6* | -0.98 | -5.7 | 4.9 | 0.0551
Cc1cc(C)n(-c2nnc(C)n2/N=C/c2cc(Br)ccc2OCc2ccccc2)n1 | -2.56 | 89.2* | 0.91 | -36.1 | 3.9 | -4.55
Nc1nc2n(n1)C(c1ccccc1)CC(c1ccc(F)cc1)N2 (stereo not drawn) | / | -4.9 | -0.83 | / | -3.9 | -0.243
CCOP(=O)(OCC)c1nc(-c2ccc(C)cc2)oc1NCc1ccccc1 | / | 78.8* | -1.48 | -10.3 | -2.9 | -1.34
C=COCCn1c(=N)n(CCC)c2ccccc21 | / | 3.5 | -0.06 | / | -15.6 | /
COc1ccc(-c2cc(C(F)(F)F)n3nc(C(=O)NCCCn4ccnc4)cc3n2)cc1 | -0.686 | 90.4* | / | 38.9 | -5.3 | -0.344
O=C(NC1CCCc2ccccc21)C(Cc1ccccc1)NS(=O)(=O)c1cccs1 (stereo not drawn) | -1.18 | 77.2* | 0.06 | -59.3 | -8.2 | -0.704
O=C(O)CCn1cnc2ccccc2c1=O | 0.309 | 0.6 | 1.15 | / | 0.6 | 0.0655
O=C1c2cccc3cccc(c23)C(=O)N1c1nccs1 | 0.388 | -2.5 | 1.09 | -18.2 | 19.1 | /
O=C(NC(=S)Nc1ccccc1N1CCCCC1)c1ccco1 | / | 4.1 | -0.57 | / | 72.7* | 19.9*
COc1ccc(NC(=O)C(Cl)=C(Cl)Cl)cn1 | -0.0295 | 5.4 | -1.48 | 54.5 | 16.6 | -0.586
COc1ccc(CNc2ccc3c(c2)ncn3-c2ccccc2OC)cc1 | / | 100.3* | -0.26 | -51.4 | 29.9 | -1.18
O=C1CC(c2cccs2)Cc2nc(NCC3CCCO3)ncc21 (stereo not drawn) | / | 2.0 | 0.56 | -90.9 | 7.5 | -1.72
O=C(Cc1ccc(F)cc1)NCCc1ccccc1 | -0.00363 | 0.2 | -0.97 | -19.4 | -1.8 | -0.28
Cc1ccc(NC(=O)CSc2nnc(-c3n[nH]c4ccccc34)n2-c2ccccc2)c(C)c1 | / | 53.4* | -0.63 | -9.1 | 11.3 | -0.634
COc1ccc(-n2c(C)ccc2C)c([N+](=O)[O-])c1 | 0.945 | 3.5 | 0.15 | / | 18.1 | 0.0103
Cc1nn(CCC(N)=S)c2nc(-c3cccs3)cc(C(F)(F)F)c12 | 0.0985 | 1.2 | -0.52 | 10.0 | 75.1* | -0.0687
Cc1cc(C)n(CC(O)Cn2c3ccc(Cl)cc3c3cc(Cl)ccc32)c(=O)n1 (stereo not drawn) | 0.744 | 17.1 | -0.99 | -17.1 | 96.8* | -0.4
CCC(C)C(=O)Nc1nc(C)c(-c2csc(Nc3cc(OC)ccc3OC)n2)s1 (stereo not drawn) | / | 56.9* | -1.84 | -8.9 | 27.9 | 0.244
Clc1ccc(C(c2ccccc2)N2CCN(c3ccccn3)CC2)cc1 (stereo not drawn) | / | / | -0.23 | / | / | 0.169
O=c1c2ccccc2nc(N/N=C/c2c(O)ccc3ccccc23)n1O | / | 99.9* | ? | 6.8 | 5.8 | 0.557
CCOC(=O)c1ccc(NC(=O)CN2C(=O)CNC2=O)cc1 | 0.298 | 96.2* | 0.31 | 16.3 | -7.3 | 0.0768
